# Test results published in PubChem BioAssay AID1159580 (chemical genetic matrix, 2015).
# Values joined by “and” are separate entries in the source; they are usually repeats but may differ in a detail not shown here. Identical values can stand only once. The whole screen tested about 5,500 compounds, of which about 2,000 (36%) were called active. About 18% were inconclusive and are not listed. The list shows a part of the results. A number with no mark means an inactive call. Cut-off read from the data, not from the text of the source: active = normalized growth mostly below about 0.91 (no sharp cut-off); inconclusive = no clear call, values can overlap the other calls; inactive = mostly above about 0.92.
# Experiment: chemical genetic growth profiling, strain panel (AID 1159580);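 note: tested at 20 µM; growth read once vehicle control cultures reached saturation at 30 °C; 1 = growth at the plate median or of vehicle wells; lower values mean less growth of the strain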
# Conditions: S. cerevisiae deletion strains, growth OD
smiles,measurement,setting,value
Cc1cc(O)c(C=O)c2c1C(=O)Oc1c(COC(=O)/C=C/C(=O)O)c(O)c(C(=O)O)c(C)c1O2,normalized growth,"locus YAL021C, strain ccr4, active compounds read low",0.915
same,normalized growth,"locus YAL026C, strain drs2, active compounds read low",0.841 (active)
same,normalized growth,"locus YAL030W, strain snc1, active compounds read low",0.96
same,normalized growth,"locus YBL061C, strain skt5, active compounds read low",0.96
same,normalized growth,"locus YBR009C, strain hhf1, active compounds read low",0.937
same,normalized growth,"locus YBR021W, strain FUR4, active compounds read low",1.06
same,normalized growth,"locus YBR023C, strain chs3, active compounds read low",0.967
same,normalized growth,"locus YBR171W, strain sec66, active compounds read low",0.983
same,normalized growth,"locus YBR229C, strain ROT2, active compounds read low",0.988
same,normalized growth,"locus YBR231C, strain swc5, active compounds read low",0.885 (active)
same,normalized growth,"locus YBR279W, strain paf1, active compounds read low",0.933
same,normalized growth,"locus YCL011C, strain gbp2, active compounds read low",0.974
same,normalized growth,"locus YCL016C, strain dcc1, active compounds read low",0.992
same,normalized growth,"locus YCL029C, strain bik1, active compounds read low",0.98
same,normalized growth,"locus YCL061C, strain MRC1, active compounds read low",0.912 (active)
same,normalized growth,"locus YCL069W, strain vba3, active compounds read low",0.973
same,normalized growth,"locus YCR088W, strain abp1, active compounds read low",1.02
same,normalized growth,"locus YDL005C, strain med2, active compounds read low",1.02
same,normalized growth,"locus YDL035C, strain GPR1, active compounds read low",0.929
same,normalized growth,"locus YDL040C, strain nat1, active compounds read low",1
same,normalized growth,"locus YDL074C, strain BRE1, active compounds read low",0.936
same,normalized growth,"locus YDL101C, strain DUN1, active compounds read low",0.959
same,normalized growth,"locus YDL185W, strain tfp1, active compounds read low",0.919
same,normalized growth,"locus YDL192W, strain arf1, active compounds read low",0.95
same,normalized growth,"locus YDR001C, strain nth1, active compounds read low",0.998
same,normalized growth,"locus YDR069C, strain doa4, active compounds read low",0.883 (active)
same,normalized growth,"locus YDR101C, strain arx1, active compounds read low",0.977
same,normalized growth,"locus YDR137W, strain rgp1, active compounds read low",1.04
same,normalized growth,"locus YDR150W, strain NUM1, active compounds read low",0.951
same,normalized growth,"locus YDR159W, strain sac3, active compounds read low",0.981
same,normalized growth,"locus YDR162C, strain NBP2, active compounds read low",0.808 (active)
same,normalized growth,"locus YDR195W, strain ref2",1.1
same,normalized growth,"locus YDR297W, strain sur2, active compounds read low",0.957
same,normalized growth,"locus YDR318W, strain mcm21, active compounds read low",0.991
same,normalized growth,"locus YDR334W, strain swr1, active compounds read low",0.891 (active)
same,normalized growth,"locus YDR335W, strain msn5, active compounds read low",0.943
same,normalized growth,"locus YDR388W, active compounds read low",0.992
same,normalized growth,"locus YDR392W, strain spt3, active compounds read low",0.813
same,normalized growth,"locus YDR502C, strain sam2, active compounds read low",0.96
same,normalized growth,"locus YEL003W, strain gim4, active compounds read low",0.977
same,normalized growth,"locus YEL037C, strain rad23, active compounds read low",0.939
same,normalized growth,"locus YEL061C, strain CIN8 (second series), active compounds read low",0.993
same,normalized growth,"locus YEL061C, strain CIN8, active compounds read low",0.97
same,normalized growth,"locus YER015W, strain faa2, active compounds read low",0.874 (active)
same,normalized growth,"locus YER016W, strain bim1, active compounds read low",1.03
same,normalized growth,"locus YER110C, active compounds read low",0.981
same,normalized growth,"locus YER111C, strain swi4, active compounds read low",0.906 (active)
same,normalized growth,"locus YER155C, strain BEM2 (second series), active compounds read low",1.01
same,normalized growth,"locus YER155C, strain BEM2, active compounds read low",1
same,normalized growth,"locus YER167W, strain BCK2, active compounds read low",1.01
same,normalized growth,"locus YFR010W, strain ubp6, active compounds read low",0.873 (active)
same,normalized growth,"locus YGL078C, strain dbp3, active compounds read low",0.969
same,normalized growth,"locus YGL086W, strain mad1, active compounds read low",0.971
same,normalized growth,"locus YGL167C, strain pmr1, active compounds read low",0.993
same,normalized growth,"locus YGL173C, strain kem1, active compounds read low",0.856 (active)
same,normalized growth,"locus YGL227W, strain vid30, active compounds read low",1.02
same,normalized growth,"locus YGL240W, strain doc1, active compounds read low",1.06
same,normalized growth,"locus YGL248W, strain PDE1, active compounds read low",0.947
same,normalized growth,"locus YGL253W, strain hxk2, active compounds read low",0.787 (active)
same,normalized growth,"locus YGR135W, strain pre9, active compounds read low",0.958
same,normalized growth,"locus YGR229C, strain SMI1, active compounds read low",0.734 (active)
same,normalized growth,"locus YGR252W, strain gcn5, active compounds read low",1.12
same,normalized growth,"locus YHR013C, strain ard1, active compounds read low",0.877
same,normalized growth,"locus YHR027C, strain rpn1, active compounds read low",0.761 (active)
same,normalized growth,"locus YHR030C, strain SLT2, active compounds read low",0.973 and 0.971
same,normalized growth,"locus YHR079C, strain IRE1 (second series), active compounds read low",0.994
same,normalized growth,"locus YHR079C, strain IRE1, active compounds read low",0.985
same,normalized growth,"locus YHR094C, strain hxt1, active compounds read low",0.994
same,normalized growth,"locus YHR129C, strain ARP1, active compounds read low",0.937
same,normalized growth,"locus YHR142W, strain chs7, active compounds read low",0.852 (active)
same,normalized growth,"locus YHR200W, strain rpn10, active compounds read low",0.976
same,normalized growth,"locus YIL066C, strain RNR3, active compounds read low",0.896
same,normalized growth,"locus YIL073C, strain SPO22, active compounds read low",0.898
same,normalized growth,"locus YIL125W, strain kgd1, active compounds read low",0.969
same,normalized growth,"locus YIR030C, strain dcg1, active compounds read low",0.993
same,normalized growth,"locus YJL092W, strain hpr5, active compounds read low",0.952
same,normalized growth,"locus YJL095W, strain BCK1 (second series), active compounds read low",0.961
same,normalized growth,"locus YJL095W, strain BCK1, active compounds read low",0.904 and 0.959
same,normalized growth,"locus YJL115W, strain asf1, active compounds read low",1
same,normalized growth,"locus YJL129C, strain trk1, active compounds read low",1.08
same,normalized growth,"locus YJL134W, strain LCB3, active compounds read low",0.978
same,normalized growth,"locus YJL154C, strain vps35, active compounds read low",0.992
same,normalized growth,"locus YJL164C, strain tpk1, active compounds read low",0.935
same,normalized growth,"locus YJL166W, strain qcr8, active compounds read low",0.947
same,normalized growth,"locus YJL168C, strain set2, active compounds read low",0.974
same,normalized growth,"locus YJL187C, strain SWE1 (second series), active compounds read low",0.879
